A selection: hits, their analogues and other compounds. The true share with any hit is near 9.3%.
SMN2 splice enh: SMN2 splice variant enhancement; Potency, µM (titrated, usually from 46.1 µM), for inactives: top-dose activity change, positive = activation, usual class: activators; HEK293 SMN2-luciferase splicing reporter, luminescence, 30-36 h; 2.8% of 210,000 active; AID 1458; also: % of control where 0% means no effect; nearly all actives have a fitted effect of over 55% in size
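HEK293 cells carry an SMN2 minigene-luciferase reporter in which exon 7 inclusion puts luciferase in frame. Cells were seeded at 2000 cells/well, attached for 10-12 hours, then exposed to compounds for 30-36 hours at 37C before ONE-Glo luminescence.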
Rab9 prom act: activators of Rab9 promoter. Huh7 Rab9 promoter-luciferase reporter, luminescence, 24 h. Potency, µM (highest dose often 9.22 µM), for inactives: at the highest dose activation, negative = inhibition, most hits filed as activators. 2.8% of 320,000 active. AID 485297; also: % of control where 0% means no effect; nearly all actives have a fitted effect of over 60% in size
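Promoter activation is measured as luciferase luminescence in Huh7 cells stably transfected with a Rab9 promoter–luciferase construct, following 24 h compound exposure at 37 °C and 10 min reagent incubation at ambient temperature.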
FLuc modulator: counter-screen for miR-21 project: firefly luciferase inhibitors or activators. Potency, µM (top dose mostly 57.5 µM), without a hit: top-dose activity change, negative = inhibition, most hits filed as inhibitors. purified FLuc, Km substrates, luminescence inhibition. 6.9% of 360,000 active. P08659;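 also: plate controls were vehicle for no effect and reference inhibitor for full effect; nearly all actives have a fitted effect of over 55% in size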
Target sequence (P08659 whole entry, looked up): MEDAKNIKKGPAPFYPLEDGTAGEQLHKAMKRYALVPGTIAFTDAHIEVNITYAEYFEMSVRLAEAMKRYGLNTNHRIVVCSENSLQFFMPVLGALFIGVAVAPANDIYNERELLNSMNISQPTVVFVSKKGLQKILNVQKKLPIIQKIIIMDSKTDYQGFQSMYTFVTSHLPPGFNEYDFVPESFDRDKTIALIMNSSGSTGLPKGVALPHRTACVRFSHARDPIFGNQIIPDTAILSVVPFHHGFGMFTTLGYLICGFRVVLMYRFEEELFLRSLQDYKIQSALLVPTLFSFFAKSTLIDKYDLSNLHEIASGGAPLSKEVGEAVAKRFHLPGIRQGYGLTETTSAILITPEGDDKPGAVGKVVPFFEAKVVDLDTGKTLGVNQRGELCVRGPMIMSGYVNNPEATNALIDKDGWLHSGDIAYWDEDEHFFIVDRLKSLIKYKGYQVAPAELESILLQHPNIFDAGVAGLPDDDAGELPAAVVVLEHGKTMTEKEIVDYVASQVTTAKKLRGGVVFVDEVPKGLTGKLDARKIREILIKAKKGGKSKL
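Biochemical qHTS of compounds, final roughly 60 µM downward over six points, against 10 nM purified firefly luciferase using Km concentrations of substrates (10 uM D-luciferin, 10 uM ATP) in Tris acetate pH 7.5 buffer; luminescence output.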
NPC1 promoter act: NPC1 promoter activation | Huh7 NPC1 promoter luciferase reporter, 24 h | Potency, µM (series often up to 9.22 µM), for inactives: top-dose activation, actives largely listed as activators | 2.4% of 320,000 active; also: % of control where 0% means no effect; nearly all actives have a fitted effect of over 60% in size
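Stable NPC1-promoter luciferase Huh7 line; cpd (DMSO) 24 h, 37 °C, 5% CO2; Amplite luciferase reagent 10 min RT; luminescence readout. qHTS format.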
ELG1 genotoxic: genotoxicity induction in ELG1-luciferase HEK293T cells; HEK293T ELG1-luciferase reporter, luminescence, 16 h; Potency, µM (highest dose often 46 µM), without a hit: at the top dose activity change, positive = activation, usual class: activators; 1.3% of 330,000 active; AID 504466; also: % of control where 0% means no effect; nearly all actives have a fitted effect of over 60% in size
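Screening used a luciferase reporter fused to human ELG1 in HEK293T cells. Luminescence was read on a CCD plate imager after 16 hr exposure and 30 min ONE-Glo incubation.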
ELG1 repair inh: ELG1-dependent DNA repair inhibition | AID 504467 | HEK293T ELG1-luciferase reporter, luminescence, 16 h; DNA damage induced by 5-fluorouridine | 2.3% of 330,000 active | Potency, µM (doses to about 46.1 µM), inactives show at the highest dose activity change, negative = inhibition, usual class: inhibitors; also: % is scaled to controls: 0 for no effect and ±100 for the full control effect; nearly all actives have a fitted effect of over 55% in size
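Overnight (16 hr) co-exposure of 2,000 cells/well to 5-fluorouridine and compound at 37 °C preceded detection. Luciferase was quantified via ONE-Glo luminescence; loss of signal denotes inhibition.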
Active calls of the source: *; ? = inconclusive; . = no result shown; [ ] = remark or other dose. Calls follow the shape of the dose curve; as a rule, active = well fitted curve in the direction sought with a large enough effect; inconclusive = small, poorly fitted or top-dose-only effect, or another doubt; inactive = no such curve, though single readings can be large; an effect the other way counts as inactive or inconclusive. Potency is read from the fitted curve at half-maximal effect.

SMILES	SMN2 splice enh	Rab9 prom act	FLuc modulator	NPC1 promoter act	ELG1 genotoxic	ELG1 repair inh
Cc1ccc2c(c1)-c1cc(C)nn1C(c1cc(Br)ccc1O)N2 (stereo unspecified)	14.8%	.	-8.4%	.	.	.
COc1nc(-c2ccccc2)ccc1-c1noc(-c2ccc(F)cc2)n1	12.2%	11.0%	3.6%	0.0%	-1.1%	4.8%
CCOc1ccc(/C=C(\C#N)c2nc(-c3cc4ccccc4oc3=O)cs2)c(OCC)c1	7.0%	.	-6.1%	.	.	.
CN(C)/C=N/c1ncn(-c2ncc(C(F)(F)F)cc2Cl)n1	11.2µM*	2.24µM*	?	3.16µM*	?	?
Cc1ccc(NC(=O)C(=O)NC2CCCCC2)cc1	5.01µM*	1.12µM*	?	1.58µM*	?	?
CSCCC(NC(=O)CCNC(=O)c1ccccc1Cl)c1nc2ccccc2[nH]1 (stereo unspecified)	.	-1.4%	5.2%	-11.4%	3.2%	9.0%
CC(C)C(=O)Nc1ccc2nn(-c3ccc(F)cc3)nc2c1	.	0.0891µM*	0.849µM*	0.112µM*	?	?
Clc1ccc(-c2ccc(SCc3ccccn3)nn2)cc1	?	3.16µM*	?	2.24µM*	?	?
O=C(Nc1ccon1)c1cc2c(s1)CCCCCC2	12.6µM*	3.55µM*	6.01µM*	3.16µM*	4.47µM*	?
CCN(C(=O)c1cccc(Br)c1)c1ccccc1	-1.1%	2.3%	0.3%	-2.3%	2.0%	-6.7%
O=C(Nc1ccc2c(c1)CCC2)c1cnc(Cl)c(Cl)c1	?	29.7%	3.01µM*	2.7%	?	?
Cc1ccc(/C(N)=N/OC(=O)c2cccc(Cn3cc(C(F)(F)F)ccc3=O)c2)cc1	.	9.8%	21.3µM*	?	1.7%	2.0%
O=C(Nc1ccccc1)N1CCC2(CC1)CCN(S(=O)(=O)c1ccccc1)CC2	-7.3%	.	.	.	.	.
Cc1ccc(NC(=O)CN(C)C(=O)CSc2nc(C)cs2)cc1	-20.7%	-7.7%	-1.2%	-1.3%	-0.1%	16.2%
COc1ccc(C(=O)CSc2nccn2C)cc1	.	3.55µM*	16.9µM*	2.82µM*	23.1µM*	?
Cc1ccc2c(c1)COc1c3ccc(C(=O)N[C@@H](C)CO)cc3nn1-2	.	2.24µM*	3.38µM*	1.58µM*	?	?
O=C(c1csc(Nc2cccc3ccccc23)n1)N1CCCC1	.	0.1%	-10.8%	0.8%	-4.6%	4.2%
CN(Cc1ccccc1)C(=O)CCC1CCN(C(=O)CCC(F)(F)F)CC1	.	25.5%	?	?	13.7%	?
CCc1ccc2nc(N3CCN(C(=O)C4CC4)CC3)sc2c1	.	.	15.1µM*	.	.	.
CC(C)c1ccccc1-n1c(SCC(=O)N2CCc3ccccc3C2)nc2ccccc2c1=O	-93.3%	-0.8%	2.8%	-5.3%	-16.3%	25.9µM*
O=C(NCCC1=CCCCC1)c1ccc(CN2CCOCC2)cc1	12.6µM*	1.41µM*	23.9µM*	2.82µM*	?	?
CCCCc1c(O)nc(SC2CC(=O)N(c3ccc(C(=O)OCC)cc3)C2=O)[nH]c1=O (stereo unspecified)	.	-2.8%	21.3µM*	-2.1%	-0.9%	-0.6%
c1csc(-c2cn3ccc4ccccc4c3n2)c1	.	-34.5%	-1.6%	-28.7%	-24.0%	16.4µM*
COc1ccccc1CNC(=O)C1CCN(Cc2cc3ccccc3n2Cc2cccc(C)c2)CC1	.	.	-4.0%	.	.	.
CN(C)c1ccc(NC(=O)c2cn(-c3ccccc3)nc2-c2cccs2)cc1	23.3%	5.5%	6.75µM*	13.2%	10.7%	-18.7%
SMILES	SMN2 splice enh	Rab9 prom act	FLuc modulator	NPC1 promoter act	ELG1 genotoxic	ELG1 repair inh
O=C(NC1CCCCC1)c1ccc2c(c1)OCCO2	.	3.16µM*	13.5µM*	1.41µM*	20.6µM*	?
COc1ccc(NC(=O)c2cc(-c3ccccc3OC)on2)cc1	?	0.2%	9.53µM*	-3.2%	?	?
COc1cc(OC)cc(-c2cc3nc(C)c(CCC(=O)Nc4ccc(F)c(Cl)c4)c(C)n3n2)c1	-10.8%	.	?	.	.	.
Cc1cc(=O)n(CC(=O)N2CCN(c3ccccc3F)CC2)c2c1c(C)nn2C	.	.	-2.4%	.	.	.
O=C(Nc1ccon1)c1cc2c(s1)CCCC2	6.31µM*	1.12µM*	3.01µM*	1.41µM*	1.3µM*	?
O=C(O)CCC(=O)Nc1ccc(C(=O)OC2CCCCC2)cc1	-15.4%	-7.1%	13.5µM*	-3.8%	-0.2%	?
CCOc1ccc(OCc2ccc(C(=O)NC(C)C)o2)cc1	.	26.2%	-18.4%	?	3.7%	?
CCOC(=O)C1CCCN(C(=O)c2cc3cc4ccc(OC)cc4nc3o2)C1 (stereo unspecified)	.	23.6%	?	2.4%	-0.1%	25.5%
COc1ccc(N2CCN(C(=O)c3cc(NS(=O)(=O)c4ccc(F)cc4)ccn3)CC2)cc1	.	.	-18.0%	.	.	.
Cc1ccc(SCC(=O)NC2CCS(=O)(=O)C2)cc1C (stereo unspecified)	.	0.7%	-1.4%	-2.3%	-0.7%	0.3%
CC(C)(C)c1cc(NC(=O)c2ccc(OC3CCCC3)cc2)no1	-18.0%	18.7%	?	23.4%	-0.1%	?
CCOc1ccc(-c2cc3nc(C4CCN(C(=O)OC(C)(C)C)CC4)c(C(=O)Nc4ccc(C)cc4C)cn3n2)cc1	-11.4%	.	-15.4%	.	.	.
O=C(Nc1cccc(NC(=O)c2sc3ccccc3c2Cl)c1)c1ccco1	20.9%	9.6%	2.69µM*	12.5%	-7.8%	?
CC(=O)Nc1ccc(S(=O)(=O)N2CCC(n3cnc4cc(F)ccc43)CC2)cc1	-10.6%	5.9%	2.9%	-0.5%	-11.6%	10µM*
Cc1nn(C)cc1S(=O)(=O)N1CCN(c2ccccc2F)CC1	.	4.3%	3.2%	1.1%	-2.6%	-12.0%
O=C(N/N=C/c1cn(-c2ccccc2)nc1-c1cc2ccccc2o1)c1cccnc1	3.98µM*	?	2.13µM*	?	?	?
O=C(CSc1nnc(NC(=O)c2c(F)cccc2F)s1)NC1CCCC1	.	10.5%	0.6%	-0.2%	7.8%	8.8%
Cc1ccc(NC(=O)CNC(=O)c2ccc3c(c2)OCO3)nc1	.	2.4%	-2.0%	9.4%	0.4%	5.3%
CC(C)(C)C(=O)Nc1ccc(C(=O)OC2CCCCC2)cc1	35.5µM*	1.41µM*	4.26µM*	1.41µM*	?	?
O=C(Nc1ccc(O)c(C(=O)O)c1)Oc1ccccc1	.	12.0%	13.5µM*	0.9%	2.9%	26.0%
